Screening results: PubChem BioAssay, National Center for Advancing Translational Sciences (NCATS)
DRD3 antagonist: D3 dopamine receptor (human) antagonism. D3R cells, DiscoveRx beta-arrestin luminescence, antagonist mode; stronger effect = lower value. max response, negative = inhibition, %. 2.5% of 360,000 active. AID 652054; in the data active = max response below about -50%; inconclusive = no clear call, values can overlap the other calls
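Cells plated overnight at 1500 cells/well, then exposed to library compounds with dopamine controls for 90 minutes at 37 degrees C. DiscoveRx reagent added for 30–60 minutes at room temperature; luminescence read, quantitative HTS format.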
ClpP mod: qHTS Assay for Activators of ClpP; ATP-dependent Clp protease proteolytic subunit (Bacillus subtilis (strain 168)), P80244; purified B. subtilis ClpP, FRET peptide cleavage, 20 min; AID 651965, 2013; Potency, µM (titrated, usually from 57.5 µM); 1.9% of 340,000 active; active = well fitted falling curve with a large enough effect; inconclusive = small, poorly fitted or top-dose-only effect; inactive = no such curve, though single readings can be large or run the other way; note: the source files actives as falling curves though it sought activators and does not explain the sign; nearly all actives have a fitted effect of over 65% in size
Target sequence (P80244 whole entry, looked up): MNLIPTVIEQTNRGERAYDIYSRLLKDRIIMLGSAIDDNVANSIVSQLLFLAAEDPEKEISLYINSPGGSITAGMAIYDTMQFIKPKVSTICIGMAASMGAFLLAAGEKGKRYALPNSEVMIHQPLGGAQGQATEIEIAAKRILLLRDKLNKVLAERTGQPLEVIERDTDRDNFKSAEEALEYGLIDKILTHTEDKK
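Purified B. subtilis ClpP, 10 microg/mL final in Tris/HCl pH8 with KCl, BSA, glycerol and Tween-20, cleaved an Abz/nitrotyrosine-quenched decapeptide. Fluorescence (ex 320, em 430) was read at 0 and 20 min at room temperature. Delta was normalized to 5.8 microM ADEP and DMSO/no-enzyme controls.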
TDP1 cell noCPT: qHTS for Inhibitors of human tyrosyl-DNA phosphodiesterase 1 (TDP1): qHTS in cells in absence of CPT; DT40 Tdp1-/- hTDP1 cells, no CPT, ATP luminescence, 48 h; Potency, µM (doses to about 46.2 µM), usual class: inhibitors; 15% of 420,000 active; note: nearly all actives have a fitted effect of over 55% in size
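DT40 Tdp1-/-;hTDP1 cells, no CPT (DMSO vehicle only), 400 cells/well; compounds pin-transferred; ≥48 hr, 37 °C; CellTiter-Glo 30 min RT dark, luminescence read.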
D3 ag: agonists of human D3 dopamine receptor | max activation, % | D3R DiscoveRx beta-arrestin cells, luminescence, 90 min | 0.58% of 410,000 active; in the data active = max activation above about 30%
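Cells at 1500/well, incubated overnight, then treated with pinned compounds (dopamine as control) for 90 min at 37 degrees C. DiscoveRx reagent added for 30 - 60 minutes at room temperature; luminescence read.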
TDP1 cell CPT: DT40-hTDP1 cell growth loss with CPT | Potency, µM (titrated, usually from 46.2 µM), most hits filed as inhibitors | chicken DT40 Tdp1-/-;hTDP1 cells + 20 nM CPT, ATP luminescence, 48 h | AID 686979 | 12% of 420,000 active; note: nearly all actives have a fitted effect of over 55% in size
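Cell growth measured by CellTiter-Glo luminescence after a minimum 48 h, 37 C compound exposure with 20 nM CPT in Tdp1-knockout DT40 cells stably expressing hTDP1, seeded 400/well; qHTS titration format.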
IL-1B inflam inh: inflammasome signaling inhibition, IL-1 beta readout; THP-1 LPS/ATP IL-1B secretion, AlphaLISA, 16 h; stronger effect = lower value; activity change, % at 57.5 µM; 4.7% of 360,000 active; in the data active = activity change below about -50%; inconclusive = mostly about -30% to -49%
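THP-1 cells pretreated 1 hr with compounds (up to 57.5 uM final), then stimulated with LPS (250 ng/mL final) plus ATP (1.25 mM final); secreted IL-1B measured by AlphaLISA after 16 hr, decreased signal indicating inhibition.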
A number is an active result; 0 = inactive; ? = inconclusive; - = no result shown. A selection: hits, their analogues and other compounds. The true share with any hit is near 21%. Unless noted, calls come from the whole dose curve; as a rule, active = well fitted inhibition curve with a large enough effect; inconclusive = small, poorly fitted or top-dose-only effect; inactive = flat fitted curve, though single readings scatter.

SMILES	DRD3 antagonist	ClpP mod	TDP1 cell noCPT	D3 ag	TDP1 cell CPT	IL-1B inflam inh
COc1cc(CC(=O)Nc2nccs2)cc(OC)c1OC	0	0	0	0	0	0
Cc1nnc(NC(=O)CSc2nccn2Cc2ccc(F)cc2)s1	0	0	?	0	?	0
CC(OC(=O)C1CC(O)CN1S(=O)(=O)c1ccccc1[N+](=O)[O-])C(=O)N1CCCCC1 (stereo not given)	0	0	0	0	0	0
CNc1cc(N2CCCC2)ccc1[N+](=O)[O-]	0	-	0	0	0	0
CCc1ccc(S(=O)(=O)c2nnn(-c3cccc(C)c3)c2N)cc1	-	0	15µM	0	21µM	-
CCNc1nc(CC)nc2c1oc1ccccc12	0	0	0	0	0	0
CCCCn1c(C(C)O)nc2ccccc21 (stereo not given)	0	0	0	0	0	0
CCc1cc(=O)oc2cc(OCc3ccc(C(=O)O)o3)ccc12	0	0	0	0	0	0
COc1ccc(O)c(C=NCC(C)N=Cc2cc(OC)ccc2O)c1 (stereo not given)	0	-	0	0	0	0
CC(C)c1cc(C(=O)N2CCCC(CCC(=O)NCc3ccccc3F)C2)n(C)n1 (stereo not given)	0	-	13µM	0	?	0
COc1ccccc1N1C(=O)C2CCC(c3ccccc3)CC2C1=O (stereo not given)	0	0	0	0	0	0
Cc1ccc(-c2noc(CCC(=O)Nc3ccc(C)cn3)n2)cc1	-73.0	0	0	0	0	0
CC1CCc2c(sc(NC(=O)CN3CCN(C(=O)c4ccco4)CC3)c2C#N)C1 (stereo not given)	0	0	26µM	0	18µM	0
Cc1ccccc1NC(=S)NC(C)CCc1ccccc1 (stereo not given)	0	0	21µM	0	?	0
CCC(C)c1ccc(NC(=S)NC(C)C2CCCO2)cc1 (stereo not given)	0	0	26µM	0	0	0
Cc1c(Br)cccc1NC(=O)C1(C)CCN1Cc1ccccc1OC(F)F (stereo not given)	0	0	?	0	25.9µM	0
CN(C)CCN1C(=O)NC(C)(c2ccc([N+](=O)[O-])cc2)C1=O (stereo not given)	0	-	0	0	0	0
Cc1ccc(NC(=O)COc2coc(CN3CCc4ccccc43)cc2=O)cc1Cl	0	-	15µM	0	23µM	0
COc1ccccc1CNC(=O)CN1C(=O)COc2ccc(S(=O)(=O)Nc3ccccc3)cc21	-	0	?	0	0	-
CN1CCCN(C2C3CC4CC(C3)CC2C4)CC1 (stereo not given)	-91.7	0	0	0	0	0
COC(=O)c1cc(OC)c(OC)cc1NC(=O)c1ccc2c(c1)CCN2S(C)(=O)=O	-	0	0	0	0	-
O=C(Cc1cnn(-c2ccccc2)c1)c1ccc(O)c(O)c1O	0	0	?	0	21µM	0
Cc1cc(C)nc(N2C(=O)CC(C(C)c3ccccc3)C2=O)n1 (stereo not given)	0	0	0	0	0	0
COC(=O)[C@]12CCCCC=C1N(CCc1ccc(OC)c(OC)c1)C(=O)[C@H](CC(=O)N1CCCC1)C2	0	0	?	0	?	?
COc1ccc(C2N(C(=O)C(F)(F)F)C(C)CN2S(=O)(=O)c2ccc(C)cc2)cc1 (stereo not given)	0	-	0	0	0	0
SMILES	DRD3 antagonist	ClpP mod	TDP1 cell noCPT	D3 ag	TDP1 cell CPT	IL-1B inflam inh
Cc1cc(Cl)nc(-c2ccccc2O)n1	0	0	0	0	0	?
F[B-](F)(F)COCc1ccccc1Br	0	0	0	0	0	?
CCN(CC)C(=O)C(C)N(C#N)c1nc(Cl)nc(N(C)C)n1 (stereo not given)	0	0	0	0	0	-98
COc1cc(C(=O)Nc2nnc(CC(C)(C)C)s2)cc(OC)c1OC	-	0	?	0	13µM	-
CC1/C(=N/O)CC(c2ccccc2)NC1c1ccccc1 (stereo not given)	0	0	?	0	?	0
Cc1ccc(S(=O)(=O)Oc2ccccc2[N+](=O)[O-])cc1	?	-	?	0	0	0
